# In the library only some 19% were active in any assay of this set; here they are far more common.
# HT1080NT lethal – qHTS for induction of synthetic lethality in tumor cells producing 2HG: qHTS for the HT-1080-NT fibrosarcoma cell line. 1.6% of 360,000 active. Potency, µM (top dose mostly 46.1 µM), for the others: at the top dose activity, negative = less viability, hits mostly cytotoxic. HT-1080-NT fibrosarcoma viability, CellTiter-Glo ATP luminescence, 48 h;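 also: NT is the 2HG producing partner of a matched IDH1 knockdown line; potency is read from the fitted curve at half-maximal effect; 0% = DMSO-treated cells and -100% = media-only wells without cells; nearly all actives have a fitted effect of over 55% in size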
#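 Toxicity toward the 2HG-producing NT line was scored as %Activity, normalised to DMSO and no-cell wells, from CellTiter-Glo luminescence after 48 hours' treatment.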
# TDP1 cell CPT – qHTS for Inhibitors of human tyrosyl-DNA phosphodiesterase 1 (TDP1): qHTS in cells in presence of CPT | chicken DT40 Tdp1-/-;hTDP1 cells + 20 nM CPT, ATP luminescence, 48 h | Potency, µM (highest dose often 46.2 µM), for inactives: at the top dose activity change, negative = growth inhibition, usual class: inhibitors | 12% of 420,000 active | AID 686979, 2013; also: potency is read from the fitted curve at half-maximal effect; nearly all actives have a fitted effect of over 55% in size
#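 Chicken DT40 Tdp1-/- cells stably complemented with human TDP1 were seeded at 400 cells/well in medium containing 20 nM camptothecin, exposed to pin-transferred compounds, and grown at 37 °C for at least 48 hr. Viability was read as ATP luminescence.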
# IL-1B inflam inh – qHTS for Inhibitors of Inflammasome Signaling: IL-1-beta AlphaLISA Primary Screen; THP-1 LPS/ATP IL-1B secretion, AlphaLISA, 16 h; hits give low values; activity change, % at 57.5 µM; 4.7% of 360,000 active; AID 743279, 2014; in the data active = activity change below about -50%; inconclusive = mostly about -30% to -49%
#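 Secreted IL-1B measured by AlphaLISA bead assay after 16 h compound exposure of THP-1 cells; compounds (final up to 57.5 uM) added 1 h before LPS (250 ng/mL) and ATP (1.25 mM) stimulation; lower signal means less secretion.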
# DT40 TDP1 no CPT – qHTS for Inhibitors of human tyrosyl-DNA phosphodiesterase 1 (TDP1): qHTS in cells in absence of CPT. AID 686978, 2013. DT40 Tdp1-/- hTDP1 cells, no CPT, ATP luminescence, 48 h. 15% of 420,000 active. Potency, µM (doses to about 46.2 µM), for inactives: at the highest dose activity change, negative = growth inhibition, most hits filed as inhibitors; also: potency is read from the fitted curve at half-maximal effect; nearly all actives have a fitted effect of over 55% in size
#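 Camptothecin absent (DMSO only). Human TDP1-complemented DT40 knockout cells, 400 cells/well, 37 °C for minimum 48 hr; ATP measured via CellTiter-Glo, 30 min dark incubation, luminescence.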
# HT1080 IDH1KD tx – qHTS for induction of synthetic lethality in tumor cells producing 2HG: qHTS for the HT-1080-IDH1KD cell line | HT-1080 IDH1 knockdown viability, ATP luminescence, 48 h | Potency, µM (series often up to 46.1 µM), for the others: top-dose activity, negative = toxicity, hits mostly cytotoxic | 2% of 360,000 active;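 also: potency is read from the fitted curve at half-maximal effect; 0% = DMSO wells and -100% = cell-free medium wells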
#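 Knockdown cells (IDH1KD HT-1080) received compounds 2 h after plating at 750 cells/well and were kept 48 h at 37 °C in 5% FBS RPMI. A CellTiter-Glo luminescence read gave % activity for curve fitting.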
# The depositor's hits bear a star; ? = inconclusive; nt = no result given. Unless noted, calls follow the shape of the dose curve; as a rule, active = well fitted curve in the direction sought with a large enough effect; inconclusive = small, poorly fitted or top-dose-only effect, or another doubt; inactive = no such curve, though single readings can be large; an effect the other way counts as inactive or inconclusive. Unless noted, % is scaled to controls: 0 for no effect and ±100 for the full control effect.
SMILES,HT1080NT lethal,TDP1 cell CPT,IL-1B inflam inh,DT40 TDP1 no CPT,HT1080 IDH1KD tx
COc1ccccc1N1CCN(C(=O)c2c(C)cc(=O)oc2C)CC1,19%,2%,0,4%,13%
CC(=O)Nc1ccc(S(=O)(=O)NNC(=O)c2cc3c4ccccc4n(C)c3s2)cc1,-20%,5.2µM*,-5,5.2µM*,-9%
CCOC(=O)c1c(C)oc2nc(C)nc(NCCc3ccc(OCC)c(OCC)c3)c12,nt,?,nt,13µM*,nt
COc1ccc(N2CCN(C(=O)c3ccc(C)cc3)CC2)c([N+](=O)[O-])c1,-5%,?,-4,?,-2%
Cn1c(SCC(=O)N2CCN(c3ccccc3)CC2)nnc1-c1c[nH]c2ccccc12,-5%,?,-9,?,-17%
CSc1ccccc1NC(=O)C1(C)CCN1C(=O)Cc1ccccc1Cl (centres undefined),2%,-9%,-18,-16%,21%
CC(C)Nc1ccc(C(CC(N)=O)NC(=O)Cc2ccc(Br)cc2)cc1[N+](=O)[O-] (centres undefined),-8%,13µM*,-9,21µM*,-20%
O=C(CSc1ncccn1)NCc1cccc(Cl)c1,-3%,3%,-3,8%,0%
CCCCNc1c(-c2ccc(OC)c(Sc3ccc(OC)cc3)c2)nc2ccccn12,?,4.1µM*,-104*,9.2µM*,?
COc1cc(/C=N/Nc2nc(Nc3ccccc3)nc(N3CCCCC3)n2)ccc1OCC(=O)O,2%,?,6,?,26%
Cc1cccc(-n2cc(-c3ccccc3)c3c(N4CCOCC4)ncnc32)c1,21µM*,?,-67*,?,13µM*
CCCCNC(=O)c1onc(CSc2ccc(C(C)C)cc2)c1C(=O)O,0%,-2%,10,0%,?
COc1ccc(N2CCN(C(=O)C3CCN(S(=O)(=O)c4c(C)noc4/C=C/N(C)C)CC3)CC2)cc1,?,?,-1,?,-18%
CCOC(=O)c1cnc2c(Cl)c(Cl)ccc2c1N1CCN(C)CC1,15µM*,-22%,-50*,-18%,16µM*
c1ccc(-n2ncc3c(N4CCN(CCOc5cccc6ccccc56)CC4)ncnc32)cc1,0%,16µM*,8,26µM*,-4%
CCOc1ccccc1N(CC(=O)NCCSc1ccccn1)S(=O)(=O)c1ccccc1,-13%,?,8,?,-4%
CCOC(=O)c1cccc(NC(=O)CCCn2c(=O)c3cccn3c3cccnc32)c1,-3%,?,-9,-21%,13%
COc1cc(OC)c(OC)cc1/C=C/c1nc2cc3ccccc3cc2c(=O)n1-c1ccc(Cl)cc1,nt,13µM*,nt,16µM*,nt
COc1ccc2c(c1)nc(SCC(=O)c1cccs1)n2C,3%,-24%,20,-17%,?
O=C(Nc1cccc(C(=O)Nc2ccc(Cl)cn2)c1)c1ccccc1,-2%,?,?,-18%,3%
COC1C=CC(CNC(=O)c2cc3c(=O)n4cccc(C)c4nc3n2C)(OC)O1 (centres undefined),-4%,16µM*,-11,-15%,0%
CC(=O)c1cccc(NC(=O)Cc2ccc(NC(=O)N3CCCCc4ccccc43)cc2)c1,nt,?,nt,16µM*,nt
Cc1nc2ccccc2c(=O)n1CCc1ccc(O)cc1,27%,-5%,-1,-26%,18%
Cn1cnc2c(N/N=C/c3cccs3)ncnc21,?,?,-91*,?,?
COc1ccc(OCCN2CCC(C(=O)NC(c3ccc(F)cc3)c3ccc4ccccc4n3)CC2)cc1 (centres undefined),?,29µM*,-50*,18µM*,?
SMILES,HT1080NT lethal,TDP1 cell CPT,IL-1B inflam inh,DT40 TDP1 no CPT,HT1080 IDH1KD tx
COc1ccc(OC)c(N(CCN2C(=O)c3ccccc3C2=O)C(=O)CCl)c1,?,?,-104*,21µM*,16µM*
O=C(O)C(Cc1ccccc1-c1ccccc1)C(=O)O,-3%,12%,19,3%,4%
O=c1c2c(nc3cc(-c4ccccc4)[nH]n13)CCC2,-1%,5%,19,-5%,-2%
CN(C)S(=O)(=O)c1cc(NC(=O)COC(=O)CCSc2ccc(Cl)cc2)ccc1Cl,18%,-27%,-2,-27%,24%
Cc1[nH]n(-c2nc(-c3ccccc3F)cc(=O)[nH]2)c(=O)c1CCO,17%,-4%,-9,-5%,12%
CCNC(=O)CCC(N)C(=O)O (centres undefined),nt,5%,nt,-8%,nt
CCc1c(C)nc2cc(-c3ccccc3)[nH]n2c1=O,-10%,8.2µM*,-9,12µM*,1%
COc1ccc(-c2cc(C)no2)cc1S(=O)(=O)NCc1cccc(C)c1,18µM*,8%,49,?,?
CCC(c1nnnn1-c1ccc2c(c1)OCCO2)N1CCN(C/C=C/c2ccccc2)CC1 (centres undefined),-21%,?,-3,13µM*,-23%
c1ccc(CN2CCN(Cc3c[nH]c4ccccc34)CC2)cc1,-8%,2.1µM*,-16,10µM*,-6%
CNC(=O)C1CCC(Cn2c(=O)c3sccc3n(CC(=O)N3CCC(C)CC3)c2=O)CC1 (centres undefined),nt,2%,nt,1%,nt
CN(C)CCCN(C(=O)c1ccc(S(=O)(=O)N2CCCCCC2)cc1)c1nc2c(F)cccc2s1,-5%,?,-6,-26%,-2%
CSc1nc2[nH]c3c(c2c2ncnn12)CCCC3,-3%,15µM*,-13,?,-10%
COc1ccc(NC(=O)CCCc2nnc3n(C(C)C)c(=O)c4sccc4n23)cc1Cl,nt,13µM*,nt,23µM*,nt
O=C(C1CCCCC1)N1CCC(c2nc3c(nnn3Cc3ccccc3Cl)c(=O)[nH]2)CC1,-9%,-18%,4,21%,-1%
CNC(=O)CN1C(=O)CSc2ncccc21,0%,-2%,4,-19%,2%
COc1cc(C(F)(F)F)nc(-c2ccccn2)n1,18%,18%,9,-22%,7%
Cc1ccc(Cn2c(NCCc3ccccc3)nc3c2c(=O)n(C)c(=O)n3C)cc1,-5%,6.5µM*,?,8.2µM*,12%
COc1ccc(CN2C[C@@H](CO)O[C@@H](n3cnc4c(NCCN(C)C)ncnc43)C2)cc1,-5%,?,-5,-20%,13%
Cc1cc(C)n2nc(SCc3c(F)cccc3Cl)nc2n1,11%,?,-5,26µM*,6%
COc1ccc(C)cc1Nc1c2c(nc3nc(-c4cccs4)nn13)CCCC2,nt,6%,nt,-25%,nt
O=C(NCCc1c[nH]c2ccccc12)C(=O)NCC1OCCN1S(=O)(=O)c1cc(F)ccc1F (centres undefined),-13%,?,-3,?,-29%
CCCc1cc(=O)[nH]c(SCC(=O)Nc2c(C)n(C)n(-c3ccccc3)c2=O)n1,0%,-2%,3,11%,0%
Cc1cc(NCc2ccccn2)n2ncc(-c3ccccc3)c2n1,-25%,0.16µM*,-7,0.15µM*,?
Cc1ccc(NC(=O)CSc2nnnn2-c2ccc3c(c2)OCO3)cc1C,-7%,?,-17,?,-8%
